# Source: PubChem BioAssay (several laboratories)
# Rows were chosen to be rich in hits. Some 22% of all compounds tested hit in one or more screens of this group.
# Measles CPE: protection of cells from measles virus. hit rate 1.5% among 140,000. Measles virus-infected cells, CPE protection, absorbance. AID 841. protection (pct of control), % at 4 µM; in the data active = protection mostly above about 24%, no sharp cut-off; inactive = mostly below about 26%
# CYP2C9 activ: activators of human CYP2C9. P11712. recombinant CYP2C9, luciferin-H conversion, luminescence; hits give high values; factor 1 = untreated enzyme, 0 = blocked. activation factor at 5 µM. hit rate 1.4% among 96,000. AID 1024;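 active = activation factor of 2 or more for CYP2C9 at a 5 µM dose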;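 also: 0 = sulfaphenazole-blocked wells and 1 = vehicle-only wells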
# Target sequence (P11712 whole entry, looked up): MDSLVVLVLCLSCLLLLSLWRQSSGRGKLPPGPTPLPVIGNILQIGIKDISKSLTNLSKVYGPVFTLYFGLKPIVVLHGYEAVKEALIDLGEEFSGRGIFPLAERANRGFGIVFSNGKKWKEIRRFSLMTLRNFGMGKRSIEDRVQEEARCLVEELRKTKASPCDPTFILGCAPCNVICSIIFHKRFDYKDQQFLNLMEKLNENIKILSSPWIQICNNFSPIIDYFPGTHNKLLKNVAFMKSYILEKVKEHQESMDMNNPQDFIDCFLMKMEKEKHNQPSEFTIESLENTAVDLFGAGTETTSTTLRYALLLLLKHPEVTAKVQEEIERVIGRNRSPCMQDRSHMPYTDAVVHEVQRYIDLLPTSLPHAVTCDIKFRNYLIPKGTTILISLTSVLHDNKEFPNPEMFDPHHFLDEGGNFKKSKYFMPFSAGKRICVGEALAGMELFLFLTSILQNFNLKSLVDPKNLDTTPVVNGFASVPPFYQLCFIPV
# CYP2C19 activ: increases human CYP2C19 enzyme activity. recombinant CYP2C19, luciferin-H EGE luminescence; hits give high values; 0 = fully inhibited enzyme, 1 = untreated enzyme. AID 1025. activation factor at 5 µM. P33261. 96,000 tested, under 10 active;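 active = activation factor of at least 2 at 5 µM in the primary screen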;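 also: 0 = wells with 2.5 mM tranylcypromine and 1 = vehicle-only wells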
# CYP2C9 inh: human CYP2C9 inhibition | CYP2C9 Supersomes, luciferin-H conversion, luminescence | inhibition, % at 5 µM | hit rate 20% among 96,000 | AID 777;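 active = blocking of liver enzyme CYP2C9 beyond about 50% at 5 µM, limit read from the data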
# CYP2C19 inh: blocks human cytochrome P450 2C19 | P33261 | CYP2C19 Supersomes, luciferin-H EGE luminescence, 30 min | inhibition, % at 5 µM | hit rate 21% among 96,000;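 active = CYP2C19 inhibition above a set limit at 5 µM in the primary screen, cut at about 50% in these data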;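 also: plate controls were negative control wells for no effect and 2.5 mM tranylcypromine positive control for full effect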
# * hit, by the source's call; / = no result given.
SMILES,Measles CPE,CYP2C9 activ,CYP2C19 activ,CYP2C9 inh,CYP2C19 inh
Cc1ccccc1CN1C(=O)C2(OCCCO2)c2ccccc21,2,2.2*,0.7,-116,28
COc1ccc(-c2ccnc3nc(-n4cccc4)nn23)cc1,19,0.5,0.7,51*,26
COc1ccccc1NC(=O)CCn1c(=O)sc2ccccc21,51*,/,/,/,/
Nc1nc(NCc2ccccc2)nc(-c2ccccc2)n1,2,0.2,0.2,78*,80*
CCN1C(=O)/C(=C/c2c(C)nn(C)c2C)SC1=S,22,0.9,1,15,3
CC1(c2ccccc2)CC2CC(c3ccccc3)N1O2 (stereo unspecified),10,0.5,0.1,54*,92*
Cc1ccc(C2C(C#N)=C(N)Oc3c2sc2ccccc32)o1 (stereo unspecified),14,0.2,0.4,81*,63*
COc1ccc(OCc2nnc(SCC(N)=O)n2N)cc1,16,1.1,1,-11,1
O=C(Nc1cc(Cl)cc(Cl)c1)c1cccc(OC(F)F)c1,7,0.7,0.8,34,16
COCCN(C(=S)Nc1ccc(OC)cc1)C(C)c1cccs1 (stereo unspecified),8,/,/,/,/
Cc1ccc(S(=O)(=O)Nc2nc3n(n2)C(c2ccc(Cl)cc2)CC(=O)N3)cc1 (stereo unspecified),16,1.1,1.2,-12,-18
CN1C2C=C3C(C#N)=C(N)C(C#N)(C#N)[C@@H](c4cccc(F)c4)[C@@H]3C1CC2 (stereo partly specified),4,1.1,1.1,-11,-11
CCN(c1ccccc1)S(=O)(=O)c1ccc(NC(=S)NC(=O)c2cccs2)cc1,12,0.2,0.7,77*,32
COc1cccc(C(=O)O/N=C(\N)c2ccncc2)c1,4,0.3,0.2,70*,82*
CN1CC(=O)N(CCOc2ccccc2)C1=O,24,1,1,-2,3
CC1CCCCN1CCCNC(=O)C1CCN(c2nc3ccccc3o2)CC1 (stereo unspecified),1,0.9,0.9,13,14
COc1ccccc1Nc1nc(-c2sc(NC(=O)c3ccco3)nc2C)cs1,6,0.4,0.9,63*,10
O=C(NCCc1c[nH]c2ccc(Cl)cc12)c1cccnc1,9,0.1,0.1,87*,91*
CC(C)CC(c1nnnn1CC1CCCO1)N1CCN(c2nc3ccccc3s2)CC1 (stereo unspecified),26,0.8,0.7,18,28
Cn1c(=O)n(CCCOc2ccc(Br)cc2)c2ccccc21,19,0.9,0.3,8,70*
O=C(NCC(c1cccnc1)N1CCN(c2ccc(F)cc2)CC1)c1cccc(Cl)c1 (stereo unspecified),6,0.5,0.6,52*,45
CSCC[C@H](NC(=O)Nc1ccc(C)cc1C)C(=O)O,1,1,1.1,-2,-11
CCNC(=O)NC(=O)C(C)SCc1ccccc1C (stereo unspecified),/,0.6,0.3,44,67*
CC(=O)N1CCN(c2cc(N3CCc4ccccc4C3)c(F)cc2[N+](=O)[O-])CC1,3,0.5,0.6,54*,37
Cc1cc(C)n2nc(SCc3ncc(-c4ccccc4)o3)nc2n1,17,0.8,0.1,19,86*
SMILES,Measles CPE,CYP2C9 activ,CYP2C19 activ,CYP2C9 inh,CYP2C19 inh
COc1ccc(C2C=C(c3ccc(C)cc3)Nc3ncnn32)cc1 (stereo unspecified),15,0.7,0.7,34,28
COc1cc(/C=N/NC(=O)CNC(=O)c2ccccc2)ccc1OC(=O)c1cccs1,6,0.6,0.7,38,27
Cc1nnc(SCC(=O)N2CCCCC2)n1CC1CCCO1 (stereo unspecified),5,/,/,/,/
O=C(NCc1cccs1)c1csc2c1CCCCC2,34,2.5*,0.7,-150,31
CCOc1cc(C(=O)NCc2ccncc2)cc(OCC)c1OCC,16,0.1,0.2,92*,84*
CCOC(=O)c1c(C(=O)OCC)c(C)n(CCc2ccccc2)c1C,5,/,/,/,/
CCCCSc1nc(C)nc2c1c(=O)n(C)c(=O)n2C,6,0.9,1,10,-1
Cc1cccc(NC(=O)c2ccc(COc3ccc(Cl)cc3Cl)o2)n1,2,0.4,0.6,56*,44
C[N+]1(C)CC2([N+](=O)[O-])CC=C(Oc3ccccc3)C([N+](=O)[O-])(C2)C1 (stereo unspecified),19,/,/,/,/
Cc1cccc(C(=O)N2CCN(c3ccc([N+](=O)[O-])c(N4CCOCC4)c3)CC2)c1,4,0.5,1,54*,3
O=C(CSc1nc(C2CC2)nc2ccccc12)NCc1ccc2c(c1)OCO2,13,0.1,0.5,88*,47
Cc1ccccc1C(=O)NNC(=O)Cc1cccc2ccccc12,11,1.2,0.6,-25,42
O=C(C1CCC1)N1CCc2cc(S(=O)(=O)NC3CCCc4ccccc43)ccc21 (stereo unspecified),21,0.6,1.1,40,-11
CCOc1cccc(/C(O)=C2/C(=O)C(=O)N(CCOC)C2c2ccc(C)o2)c1 (stereo unspecified),4,1,0.8,-5,22
CCOC(=O)c1c(NC(=O)c2cccs2)sc(C)c1CC,1,1,0.6,4,44
COc1ccc(C(=O)N2CCCC(c3nc(-c4ccc(OC)c(OC)c4)no3)C2)c(OC)c1 (stereo unspecified),22,0.4,0.6,61*,40
Cc1cc(=S)[nH]c2ccccc12,3,1.2,1,-16,4
C=CCN1C(=O)C(O)(CC(=O)c2ccc(N)cc2)c2ccccc21 (stereo unspecified),3,1.1,0.4,-11,60*
COc1ccc(C(=O)NC(Nc2ccccc2)C(Cl)(Cl)Cl)cc1 (stereo unspecified),10,0.2,0.6,85*,36
Cc1nnc(SCC(=O)NCc2ccc(Cl)cc2)[nH]c1=O,15,0.8,1.1,17,-8
CCn1cc(/C=N\NC(=O)c2ccc3c(c2)c(C)c(C)n3Cc2ccccc2)c(C)n1,4,0.9,0.3,9,73*
O=C(O)CCCC(=O)N(Cc1ccccc1)Cc1ccccc1,16,0.9,0.9,10,12
Cc1ccc(S(=O)(=O)NC(C)C(c2cccs2)N2CCOCC2)cc1 (stereo unspecified),5,/,/,/,/
O=C(COC(=O)c1ccc(Br)cc1)NCc1ccccc1,9,/,/,/,/
COc1ccc(N2CCN(C(=O)C(C)(C)Oc3ccc(Cl)cc3)CC2)cc1,10,0.1,0.3,90*,74*
COC(=O)c1[nH]c2cc(OC)ccc2c1NC(=O)CCN1CCN(c2ccccc2)CC1,22,0.3,1.1,67*,-12
